# CDC25B CDK2 inh – human CDC25B-CDK2/CyclinA binding inhibition. 0.72% of 94,000 active. P30305+P24941. z-score (test concentration not listed). HTRF CDC25B-CDK2/CyclinA binding, anti-His/anti-Flag; active compounds read high; in the data active = z-score above about 3.2
# TAR Tat displ – HIV-1 TAR-Tat binding disruption; 0.6% of 100,000 active; HIV-1 TAR RNA, Tat peptide displacement FRET; active compounds read high; z-score (concentration not given with the values); active = z-score of 3 or more in at least 2 runs
# Active calls of the source: *; nt = no result shown; + = active, no number. Most compounds without a hit are left out; they make up all but 0.9% or so of the library.
SMILES,CDC25B CDK2 inh,TAR Tat displ
COc1ccc(C2=NS(=O)(=O)N(C)C(C(=O)Nc3sc4c(c3C#N)CCC4)=C2)cc1,-1.4,0.74
Cc1cccc(C)c1NS(=O)(=O)c1ccc2nc(-c3ccccc3)[nH]c2c1,-2.6,nt
Cc1ccc(-c2nc(COc3ccc(Cl)c(C)c3)no2)cc1,-0.79,0.4
CC(C)Cn1cc(NC(=O)NCCCN2CCC(N3CCCCC3)CC2)c2ccccc2c1=O,nt,0.81
O=C(Nc1ccc2c(c1)nc1n2CCN(C2CCCCC2)C1)NC1CCCCC1,-1.3,-3
COC(=O)C1=C(C(=O)OC)SC(=C2C(=S)C(C)(C)Nc3cc(C)c(C)cc32)S1,-0.72,2.2
CC1CCCCC1NC(=O)C1(C)Cn2c(cc3occc32)C(=O)N1C1CCCCC1 (centres undefined),nt,3
Nc1cccc(C2NC(=O)CS2)c1 (centres undefined),10*,0.9
CC(C)=CC[C@@H](OC(=O)C=C(C)C)C1=CC(=O)c2c(O)ccc(O)c2C1=O,nt,23*
CCC(=O)N1CCc2cc(Br)cc(S(=O)(=O)NCC3CCCN3CC)c21 (centres undefined),4.5*,nt
Cc1cc(=O)n2nc(N3CCCC(C(=O)NC4CCCCC4)C3)sc2n1 (centres undefined),-0.45,3.9
CC(C)N(C(=S)Nc1ccc2nc3c4ccccc4c4ccccc4c3nc2c1)C(C)C,10*,nt
O=c1[nH]c(=S)[nH]c2sc3c(c12)CCCC3,-3.3,nt
Cc1nn2c(=O)cc(CSc3ccccc3NC(=O)C(C)(C)C)nc2s1,nt,0.97
CCOC(=O)c1ccc(N2CSC3=C(C#N)C(c4cccs4)CC(=O)N3C2)cc1 (centres undefined),7.1*,-3.1
Cn1c(SCC(=O)c2ccc3c(c2)CCCO3)nnc1-c1ccc2c(c1)OCCCO2,nt,0.21
CCOC(=O)C(C)(Sc1nc(N)c(C#N)c(SC)c1C#N)C(=O)OCC,-2.7,nt
N/C(=N\OC(=O)C(Cl)Cl)c1ccc(OCc2ccccc2)cc1,-0.63,nt
Cc1ccc(C2CC(=O)N3CN(c4ccc(Br)cc4)CSC3=C2C#N)o1 (centres undefined),7.3*,-1.9
CCOC(=O)c1cnc2ccc(Br)cc2c1Nc1ccc(N(C)C)cc1,-0.69,7.7*
CCc1ccccc1Nc1nc(-c2sc(N)nc2C)cs1,2.6,-7
CN(C(=O)CSc1nc2ncccc2o1)c1ccc(F)cc1,nt,-1.3
O=C1c2ccccc2S(=O)(=O)N1CC(O)COc1ccccc1 (centres undefined),-1.2,nt
COc1ccc(F)cc1S(=O)(=O)Nc1cccc(-c2ccc(N3CCCC3)nn2)c1,nt,2
Cc1ccc(C)c(CNS(=O)(=O)c2ccc3c(c2)NC(=O)C(C)CS3)c1 (centres undefined),nt,2.6
SMILES,CDC25B CDK2 inh,TAR Tat displ
Nc1cccc(N2CCn3c(nc4cc(Cl)ccc43)C2)c1,-0.91,-5.1
CCOC(=O)C1=CS/C(=C2/C(=S)C(C)(C)Nc3cc(C)ccc32)S1,-3.3,1
CCC(=O)N1CCc2cc(Br)cc(S(=O)(=O)NCCN3CCCCC3C)c21 (centres undefined),3.4,nt
COc1cccc(C2Oc3c(OC)cccc3C3CC(c4ccccc4O)=NN32)c1 (centres undefined),-1.9,-1.4
O=C(CCc1nc2sc3c(c2c(=O)[nH]1)CCCCC3)N1CCN(c2ccc(F)cc2)CC1,nt,-0.48
N.N.O=C(O)C1(C(=O)O)CCC1.[Pt+2],+,nt
COC(=O)C1(C(F)(F)F)N=C(c2ccccc2)OC(N2CCOCC2)=N1 (centres undefined),-0.72,nt
Cc1nc2ccccc2c2c1C(=O)N(CC1CCCO1)C2=O (centres undefined),7.4*,0.78
CCCN(CCC)S(=O)(=O)c1ccc2c(c1)oc(=O)n2CC(=O)OCC,-1.6,-1.6
COC(=O)c1c(C)oc2ccc(NS(=O)(=O)c3ccc(Cl)cc3)cc12,-0.32,0.19
Cc1ccsc1CCNC(=O)CC(C)S(=O)(=O)c1ccc2c(c1)NC(=O)C(C)S2 (centres undefined),nt,-3
c1csc(-c2nc(-c3cccs3)c(-c3cccs3)[nH]2)c1,19*,-0.71
Cc1ccc(C)n1-c1ccc(SCC(=O)O)cc1,0.36,27*
Cc1ccc(-c2ccccc2)n1-c1cccc2cccnc12,-2.5,-1.6
CCNc1cc(N2CCOCC2)c2noc3c2c1C(=O)c1ccccc1-3,1.2,11*
CNc1oc(-c2ccc(F)cc2)nc1C#N,-0.07,0.56
C=CCNc1nc(NCC)c2cnn(C)c2n1,nt,1.3
N#CC1=C2SCN(Cc3ccccc3)CN2C(=O)CC1c1cccs1 (centres undefined),5.2*,-0.52
CCC(C(=O)NCc1cccs1)n1nc(C)c2sc3ccccc3c2c1=O (centres undefined),-2.7,4*
COC(=O)c1ccc(N2CSC3=C(C#N)C(c4cccs4)CC(=O)N3C2)cc1 (centres undefined),-0.72,2.2
CCS(=O)(=O)c1ncc(Cl)c(C(=O)N(Cc2ccco2)C2CCS(=O)(=O)C2)n1 (centres undefined),-1.4,1.6
OCCOCCNc1ncnc2sc3c(c12)CCCC3,-0.67,nt
Cc1cc(C)cc(NC(=O)C(C)CS(=O)(=O)c2ccc3c(c2)NC(=O)C(C)S3)c1 (centres undefined),nt,-0.17

# Bioassay records from PubChem.
